GRIN3A LBD mod: binders of NR3A ligand-binding domain, primary screen, biophysical, differential scanning fluorimetry, uHTS | Glutamate receptor ionotropic, NMDA 3A (GRIN3A) ligand-binding domain | NR3A LBD differential scanning fluorimetry, Tm shift; 0% = protein alone, 100% = glycine-bound protein | Tm shift relative to glycine control, % at 25 µM | 2.5% of 340,000 active;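 active = melting temperature shift of at least 10% of the positive control shift, at one fixed dose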
ADAM17 inh: ADAM17 inhibitors, primary screen, biochemical, QFRET; Disintegrin and metalloproteinase domain-containing protein 17 (Homo sapiens), P78536; recombinant ADAM17, EDANS/DABCYL FRET peptide cleavage; inhibition, % at 6.95 µM; 0.83% of 370,000 active; AID 720648, 2013;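 active = inhibition above the mean of compounds lying between control limits plus 3 SD, set per campaign, cut at about 8.5% in these data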;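 note: 0% = DMSO-only wells as the low control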
FAS-TE inh: FAS thioesterase domain inhibitors, primary screen, biochemical, fluorescence intensity, uHTS; recombinant FAS-TE, OMFH fluorogenic substrate, fluorescence endpoint; inhibition, % at 15 µM; 0.67% of 360,000 active; AID 602261, 2012;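 active = compounds whose normalised, plate-corrected inhibition of enzyme fluorescence in the single-dose primary screen is 50% or more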;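 note: 0% = DMSO with enzyme and 100% = substrate without enzyme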
ADAM10 inh: human ADAM10 inhibitors, primary screen, biochemical, QFRET, HTS; Disintegrin and metalloproteinase domain-containing protein 10 (Homo sapiens), O14672; recombinant ADAM10, EDANS/DABCYL FRET peptide cleavage, 3 h; inhibition, % at 7 µM; 0.62% of 370,000 active;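 active = inhibition above a per-campaign cutoff equal to the mean of compounds falling between control-based bounds plus 3 SD, cut at about 20% in these data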;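 note: 0% = DMSO wells while the 100% control is not disclosed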
sPLA2-III inh: human group III sPLA2 inhibitors, primary screen, biochemical, QFRET, BODIPY PC-A2 liposome substrate | inhibition, % at 12.2 µM | QFRET BODIPY PC-A2 liposome hydrolysis, fluorescence | Group 3 secretory phospholipase A2 (Homo sapiens), Q9NZ20 | 0.56% of 370,000 active;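 active = inhibition above mean plus 3 SD of compounds lying within the high and low control bounds, cut at about 19% in these data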;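 note: 0% = median of test compound wells and 100% = no enzyme DMSO wells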
Target sequence (Q9NZ20 whole entry, looked up): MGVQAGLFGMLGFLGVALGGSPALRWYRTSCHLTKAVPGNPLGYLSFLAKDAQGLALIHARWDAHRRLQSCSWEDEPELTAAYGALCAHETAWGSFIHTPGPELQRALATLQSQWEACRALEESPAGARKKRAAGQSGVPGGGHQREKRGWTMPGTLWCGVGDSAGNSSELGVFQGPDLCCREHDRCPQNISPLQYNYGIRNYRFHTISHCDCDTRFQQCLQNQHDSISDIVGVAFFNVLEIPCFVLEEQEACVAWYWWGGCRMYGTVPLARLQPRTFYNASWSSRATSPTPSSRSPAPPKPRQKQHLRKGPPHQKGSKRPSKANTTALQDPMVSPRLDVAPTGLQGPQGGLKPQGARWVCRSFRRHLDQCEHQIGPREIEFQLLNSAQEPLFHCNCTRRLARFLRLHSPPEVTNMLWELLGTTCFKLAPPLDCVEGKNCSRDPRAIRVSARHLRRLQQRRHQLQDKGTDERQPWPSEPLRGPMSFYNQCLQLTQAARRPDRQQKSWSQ
* = called active by the depositor; / = no result shown. Only some compounds are listed: those with a hit (about 4.3% of all), similar ones and a draw of the others.

SMILES	GRIN3A LBD mod	ADAM17 inh	FAS-TE inh	ADAM10 inh	sPLA2-III inh
O=C(Nc1ccc(F)cc1)OCc1cn(Cc2ccccc2F)nn1	/	1.0	/	2.5	-2.3
O=S1(=O)N[C@@H](Cc2ccccc2)COc2cccc(NCCO)c21	/	-5.0	/	-14.8	2.3
COC(=O)CNC(c1ccccc1)c1cc(Br)ccc1NS(=O)(=O)c1ccccc1 (configuration not stated)	-1.1	-2.2	-1.6	-3.9	16.2
O=C(Nc1ccccc1)c1cc2ccc3ccccc3c2s1	33.0*	-1.9	11.9	6.9	5.3
COc1ccc(/C=N/Nc2nc(NCc3ccco3)nc(Nc3ccc(OC)cc3)n2)cc1	17.8*	3.9	15.3	1.2	3.2
OCCN(CCO)c1ccc(C(c2ccc(Cl)cc2)c2ccc(N(CCO)CCO)cc2Cl)c(Cl)c1	28.1*	7.2	24.1	8.4	13.1
Cc1ccnc(SCc2cc(=O)c(OC(=O)c3ccc(C#N)cc3)co2)n1	/	-1.2	/	-8.2	13.7
O=C(COC(=O)C1CCN(c2ccc(C(F)(F)F)cn2)CC1)Nc1cccc(F)c1	11.5*	0.2	36.4	4.0	-11.5
CC(C)CSc1ncccc1-c1nc2ccccc2[nH]1	/	-9.0	/	-29.6	0.2
Cc1ccc(F)cc1NC(=O)/C=C/c1ccc(S(=O)(=O)N2CCOCC2)cc1	15.2*	1.8	17.7	8.2	-8.1
CCCCCCC12C(=Cc3cc4c(cc31)OCCO4)c1cc(OC)c(OC)cc1C(CC(=O)NCc1ccccc1)N2C(=O)OC (configuration not stated)	/	-6.3	/	-24.8	-4.6
CCN(CC)CCNC(=O)c1ccccc1N	-0.4	-110.9	-5.4	-354.9	7.0
CC(=O)Nc1ccc(NC(=O)CSc2nnc(NC(=O)c3ccc(Br)o3)s2)cc1	15.9*	-0.5	-2.1	-7.5	0.6
O=C(CN1c2ccccc2Sc2ccccc21)NNC(=S)Nc1ccc(Cl)cc1Cl	21.4*	0.5	8.8	5.8	17.2
CCCCOC(=O)c1nc(Cl)c(Cl)c(N)c1Cl	12.6*	0.1	2.6	1.5	-0.5
Cc1ccc(Nc2nc(N)c3ccccc3n2)cc1Cl	38.9*	-10.8	21.8	-28.0	-12.4
COc1cc(C(=O)N/N=C/c2ccc(OC(=O)c3cccc(C)c3)cc2)ccc1O	22.2*	0.1	3.5	14.6	-10.8
O=C(CN(CCc1ccccc1)S(=O)(=O)c1ccc(Cl)cc1)N/N=C/c1ccc2c(c1)OCO2	13.0*	-3.6	-1.5	1.7	5.7
COC(=O)[C@@]12CCCCC=C1N(CCc1ccc(Cl)cc1)C(=O)[C@H]2CC(=O)NCC1CCCCC1	/	0.5	/	4.6	-5.7
Nc1ccc(N=Nc2ccccc2)c(N)n1	5.0	-1.2	6.0	-29.8	23.0*
NC(=O)c1ccc(NC(=O)c2cnc3ccccc3n2)cc1	16.5*	-3.7	-6.4	-5.4	10.6
O=C(/C=C/c1ccco1)NC(=S)Nc1nc(-c2ccc3ccccc3c2)cs1	33.0*	-3.4	34.5	-2.0	5.8
O=C(Nc1nc(-c2cccnc2)cs1)c1cccc([N+](=O)[O-])c1	-3.2	1.7	5.6	9.3	6.2
CCOC(=O)CSc1ccc(S(=O)(=O)N(C)C2CCCCC2)cc1[N+](=O)[O-]	-3.9	6.0	24.7	23.6*	-44.7
COc1cc(/C=N/Nc2ncnc3sc4c(c23)CCC4)ccc1O	29.5*	-2.7	2.0	-12.0	-6.7
SMILES	GRIN3A LBD mod	ADAM17 inh	FAS-TE inh	ADAM10 inh	sPLA2-III inh
O=C(NCc1csc2ccc(Cl)cc12)Nc1ccccc1	22.6*	2.8	2.3	6.3	-6.5
Cc1cccc2c(N=Nc3ccc(S(=O)(=O)Nc4cccc(Cl)c4)cc3[N+](=O)[O-])c(O)[nH]c12	13.0*	0.3	20.2	-1.0	-9.7
CC(C)C[C@H]1CNC(=S)N1CC1CCCN1C[C@H](CC(C)C)N1C[C@H](Cc2ccc(O)cc2)N(CC2CCCCC2)C1=S (some centres not stated)	11.9*	-1.5	-101.9	0.1	-35.9
O=C(O)c1ccc(COc2ccccc2Cl)cc1	12.7*	-4.6	-7.3	-8.5	0.3
COc1ccc(OCC(=O)O/N=C(\N)Cc2ccc(Cl)cc2)cc1	14.6*	1.8	-12.1	7.4	-6.7
CC(C)=CCC/C(C)=C/CN1CC(=O)N2[C@H](C[C@@]3(n4ccc5ccccc54)c4ccccc4N(S(=O)(=O)c4ccccc4)[C@@H]23)C1=O	/	2.8	/	3.1	-2.6
Nc1ccn([C@@H]2O[C@H](C(=O)N[C@H](Cc3ccccc3)C(=O)NCc3cccc4c3OCO4)[C@@H](O)[C@H]2O)c(=O)n1	/	-3.1	/	-7.7	4.6
COC(=O)[C@H](C(C)C)N1CCc2nnn(Cc3ccccc3)c2-c2cc(F)ccc2S1(=O)=O	/	1.8	/	0.8	-0.9
Cc1ccc(N(CC(=O)Nc2cc(Cl)ccc2Oc2ccccc2)S(C)(=O)=O)cc1C	-25.8	2.4	24.4	7.3	-6.8
CCN(CC)CCNC(=O)C(Oc1ccccc1)Oc1ccccc1	30.7*	-4.5	-5.1	-3.9	7.7
Nc1cc(N)nc(SCC(=O)c2ccc3c(c2)NC(=O)CO3)n1	152.6*	0.3	-6.4	-3.0	-3.4
COC(=O)c1ccccc1NC(=O)CCCCCn1nnc2ccccc2c1=O	-0.4	3.2	7.0	0.9	-5.3
Cc1cc(O)c(C(C)C)cc1C1(c2cc(C(C)C)c(O)cc2C)OC(=O)c2ccccc21	11.4*	-0.2	30.4	7.1	-41.5
Cc1ccc(O)c(-c2cc(-c3cccc(Br)c3)n[nH]2)c1	28.3*	5.4	23.3	14.5	-19.7
NC(=O)c1ccc(NS(=O)(=O)c2ccc3ccccc3c2)cc1	11.9*	-0.7	-0.7	4.6	-7.3
C[C@@H]1[C@H](O)[C@@H](C)/C=C/C=C/C=C/C=C/C=C/C=C/C=C/[C@H](OC2O[C@H](C)[C@@H](O)[C@H](N)[C@@H]2O)C[C@@H]2O[C@](O)(C[C@@H](O)C[C@@H](O)[C@H](O)CC[C@@H](O)C[C@@H](O)CC(=O)O[C@H]1C)C[C@H](O)[C@H]2C(=O)O (some centres not stated)	/	-18.8	/	-70.9	-67.6
CCN(Cc1nc2ccccc2c(=O)[nH]1)C(=O)COc1ccccc1Cc1ccccc1	11.5*	4.8	14.2	7.8	-27.8
O=C(NCCCCc1ccccc1)C12CN(Cc3ccccc3)CC1C(c1cccc([N+](=O)[O-])c1)=NO2 (configuration not stated)	-3.4	0.8	39.2	8.0	-14.7
CC(C)C(=O)Nc1cccc(NC(=S)NC(=O)c2ccccc2Cl)c1	3.1	2.5	1.5	-1.6	10.1
CC(C)c1ccccc1NC(=O)[C@@H]1CCCN1S(=O)(=O)c1cccc2cccnc12	/	-0.5	/	3.3	2.7
CCCCNC(=O)CSc1nc2ccccc2n1S(=O)(=O)c1ccc(Br)cc1	0.2	-2.0	0.3	-6.8	3.1
COc1ccccc1NC(=O)c1ccc(NS(=O)(=O)c2cccc3cccnc23)cc1	17.5*	-2.1	4.4	0.5	-35.4
O=C(NCc1ccc2c(c1)OCO2)c1cc(-c2cc(Cl)ccc2O)n[nH]1	11.2*	-0.6	0.7	1.5	-15.1
O=C(O)c1ccc(/C=N/NC(=O)c2cc3c(ccc4ccccc43)o2)cc1	0.0	1.2	-3.0	-15.2	2.6

Source: PubChem BioAssay
